DT40 TDP1 CPT – growth inhibition of DT40 Tdp1-/-;hTDP1 cells with camptothecin (screen for TDP1 inhibitors); 420,000 compounds, 12% hits; AID 686979; Potency, µM (titrated, usually from 46.2 µM), most hits filed as inhibitors; chicken DT40 Tdp1-/-;hTDP1 cells + 20 nM CPT, ATP luminescence, 48 h; further: nearly all actives have a fitted effect of over 55% in size
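Chicken DT40 Tdp1-/- cells stably complemented with human TDP1 were seeded at 400 cells/well in medium containing 20 nM camptothecin, exposed to pin-transferred compounds, and grown at 37 °C for at least 48 hr. Viability was read as ATP luminescence.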
HepG2 viability – counter-screen for TGF-b inhibitors: cytotoxicity in HepG2 cells; HepG2 CAGA-GFP viability, ATP luminescence, 18 h; 410,000 compounds, 0.76% hits; Potency, µM (top dose mostly 46.1 µM), usual class: cytotoxic; AID 588856
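HepG2 CAGA-GFP cells (1000/well, DMEM with 1% FBS) received compound, then TGF-beta at 500 pg/mL final, and were incubated 18 hours at 37 degrees C. Viability was read by CellTiter-Glo luminescence. Media-only wells were set as complete cell-killing and DMSO as no toxicity.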
TGFb inhibitor – blocks TGF-b signaling; 410,000 compounds, 1.2% hits; HepG2 CAGA-GFP TGF-b/SMAD3 reporter, GFP fluorescence, 18 h; TGF-beta stimulated, 500 pg/mL final; Potency, µM (titrated, usually from 46.1 µM), hits mostly inhibitors; AID 588855; further: nearly all actives have a fitted effect of over 65% in size
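GFP signal (ex488/em500-530) from TGF-beta-stimulated HEPG2 CAGA-GFP cells, 500 pg/mL final, 18 h at 37 degrees C in DMEM plus 1% FBS, normalized to unstimulated and DMSO-stimulated controls.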
TDP1 cell noCPT – qHTS for Inhibitors of human tyrosyl-DNA phosphodiesterase 1 (TDP1): qHTS in cells in absence of CPT; DT40 Tdp1-/- hTDP1 cells, no CPT, ATP luminescence, 48 h; Potency, µM (titrated, usually from 46.2 µM), actives largely listed as inhibitors; 420,000 compounds, 15% hits; further: nearly all actives have a fitted effect of over 55% in size
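Chicken DT40 Tdp1-/- cells complemented with human TDP1, screened without camptothecin (DMSO vehicle only), 400 cells/well. Compounds pin-transferred, cells incubated at 37 °C for at least 48 hr. Growth read as ATP-dependent luminescence (CellTiter-Glo, 30 min at RT).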
HT1080 IDH1KD tx – HT-1080 IDH1 knockdown cell toxicity (counter line); 360,000 compounds, 2% hits; AID 686971; Potency, µM (doses to about 46.1 µM), hits mostly cytotoxic; HT-1080 IDH1 knockdown viability, ATP luminescence, 48 h
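Assay cells: HT-1080 with IDH1 knockdown, 750 per well, RPMI/5% FBS. Exposure: 48 h at 37 °C following 2 h pre-incubation. Read: CellTiter-Glo luminescence; fitted concentration-response, curve class assigned.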
HT1080-NT tox – kills 2HG-producing HT-1080-NT fibrosarcoma cells; 360,000 compounds, 1.6% hits; HT-1080-NT fibrosarcoma viability, CellTiter-Glo ATP luminescence, 48 h; Potency, µM (top dose mostly 46.1 µM), actives largely listed as cytotoxic;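 further: NT is the 2HG producing partner of a matched IDH1 knockdown line; nearly all actives have a fitted effect of over 55% in size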
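A 48-hour cytotoxicity screen used HT-1080-NT cells plated 2 hours before compound delivery. ATP-based CellTiter-Glo luminescence measured viability, normalized to DMSO and no-cell controls.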
Hits are given with their value; – = inactive; ? = inconclusive; · = no result shown; [ ] = dose if it differs, or a comment. A selection: hits, their analogues and other compounds. The true share with any hit is near 17%. The call rests on the fitted dose curve; in most records, active means well fitted curve in the direction sought with a large enough effect; inconclusive means small, poorly fitted or top-dose-only effect, or another doubt; inactive means no such curve, though single readings can be large; an effect the other way counts as inactive or inconclusive.

SMILES	DT40 TDP1 CPT	HepG2 viability	TGFb inhibitor	TDP1 cell noCPT	HT1080 IDH1KD tx	HT1080-NT tox
O=C(CSc1nc(=O)n(CCN2CCOCC2)c2c1CCCC2)Nc1ccc(F)cc1F	–	–	–	–	–	–
O=C1Nc2ccc(Cl)cc2C12Nc1ccccc1-c1nnc(SCc3ccccc3F)nc1O2 (centres undefined)	15µM	–	–	?	–	–
O=[N+]([O-])c1ccc(NN=Cc2ccc(O)cc2)nc1	–	–	–	–	–	–
N#CC1C(C#N)N2CCCN2C1c1ccc(Cl)cc1 (centres undefined)	8.2µM	–	–	7.31µM	–	–
Cc1nc(-c2ccc(F)cc2)sc1CCNC(=O)c1ccccc1	15µM	–	–	23µM	·	·
COc1cccc(C(=O)Nc2nnc(-c3ccc(F)cc3)o2)c1	10µM	–	–	9.2µM	–	–
COc1cc(/C=C(/C#N)c2nc3ccccc3[nH]2)ccc1OCC(=O)Nc1ccccc1C	3.26µM	–	–	6.51µM	–	–
O=C(COc1ccc(Cl)cc1)Nc1ccc(-c2nc3ccccc3s2)c(O)c1	?	–	–	18µM	·	·
Cc1ccc(OCC(=O)c2cc(C)n(C3CC3)c2C)c([N+](=O)[O-])n1	?	–	–	23µM	–	–
N#Cc1c(N)n(-c2cccc(O)c2)c2nc3ccccc3nc12	–	–	?	–	–	–
Cc1ccc(-c2cc(NC(=O)COc3c(C)cc(C)cc3C)on2)cc1	–	–	–	–	·	·
CCOC(=O)c1[nH]c(=O)[nH]c1CN(Cc1ccco1)Cc1[nH]c(=O)[nH]c1C(=O)OCC	–	–	–	–	–	–
Cc1ccc(OCC(=O)NNC(=O)C2CCN(c3ncnc4sc(C)c(C)c34)CC2)cc1	?	–	–	?	–	–
CCOC(=O)c1cnc2c(C)cc(C)cc2c1NCCN1CCOCC1	18µM	–	–	16µM	·	·
CCOC(=O)c1[nH]c(C)c(C(=O)Nc2cc(Cl)ccc2C)c1C	0.146µM	–	–	0.164µM	0.0891µM	0.316µM
CCOC(=O)C1(Cc2ccc(Cl)cc2)CCN(C(=O)CCc2cnccn2)CC1	–	–	–	–	–	–
Cc1ccc(C)c(N2CCN(CCCNC(=O)c3ccc4nc(N5CCCCC5)sc4c3)CC2)c1	18µM	–	–	10µM	·	·
COC(CNS(=O)(=O)c1ccc(S(=O)(=O)NC2CC2)cc1)OC	–	–	–	–	–	–
COc1ccc(-n2c(SCc3ccccc3F)nc3c([nH]c4ccccc43)c2=O)cc1OC	26µM	–	?	16µM	·	·
C[n+]1ccnc2cc(Cl)ccc21	0.63µM	1.4µM	1.1µM	0.71µM	·	·
O=C(NCCN1C(=O)S/C(=C\c2ccccc2)C1=O)C1CCN(S(=O)(=O)c2cccs2)CC1	13µM	–	?	18µM	–	–
Cc1ccc2occ(CN3CCOc4ccc(C(C)(O)COc5ccccc5)cc4C3)c(=O)c2c1 (centres undefined)	–[9.04 µM]	·	·	?	·	·
COc1ccc(N(CC(=O)N/N=C/c2ccco2)S(=O)(=O)c2ccccc2)cc1Cl	–	–	–	–	–	–
CCOC(=O)c1c(-c2ccc(F)cc2)csc1NC(=O)CCN1CCOCC1	?	–	–	21µM	–	–
CCOC(=O)C1CCCN(C(=O)c2cnn(-c3ncc4c(n3)-c3ccccc3CCC4)c2C2CC2)C1 (centres undefined)	–	·	·	–	·	·
SMILES	DT40 TDP1 CPT	HepG2 viability	TGFb inhibitor	TDP1 cell noCPT	HT1080 IDH1KD tx	HT1080-NT tox
O=C(CN1CCN(c2nc(-c3ccccc3)cs2)CC1)NNC(=O)c1ccc(Br)cc1	?	–	–	–	–	–
O=C(NCCCOc1ccc([N+](=O)[O-])cc1Cl)OCc1ccccc1	–	–	–	–	–	–
O=C(NN=Cc1c(O)ccc2ccccc12)c1ccc2c(c1)OCO2	5.8µM	–	?	2.6µM	5.2µM	5.8µM
Cn1cccc1C(=O)Nc1nc(-c2ccccn2)cs1	2.6µM	–	–	4.1µM	?	?
CCOC(=O)[C@]12CCCC=C1N(Cc1cccc3ccccc13)C(=O)[C@H](CC(=O)N1CCSCC1)C2	?	·	·	?	–	?
Cc1ccc(NC(=O)NNC(=O)c2cccs2)cc1	–	–	–	–	–	–
COc1ccc(-n2c(=O)c3ccccc3n(CC(=O)NCCc3ccc(OC)c(OC)c3)c2=O)cc1	–	–	–	–	·	·
COc1ccc(CNC(=S)Nc2cccc(C)c2C)cc1	–	–	–	–	–	–
CN(C)CCCNc1cc(C(C)(C)C)nc2c(-c3ccc(Cl)cc3)cnn12	13µM	–	22µM	?	12µM	18µM
COc1ccc(N2CC(C(=O)Nc3cc(C(F)(F)F)ccc3N3CCCC3)CC2=O)c(OC)c1 (centres undefined)	?	–	–	23µM	21µM	21µM
O=c1cc(CSCc2ccc(Cl)cc2)[nH]c(=O)[nH]1	–	–	–	–	–	–
COc1ccccc1C(=O)Nc1ccc2c(c1)nc1n2CCN(C2CCCCC2)C1	15µM	–	–	23µM	?	?
CCCN1C(=O)SC(CC(=O)Nc2cccc3ccccc23)C1=O (centres undefined)	16µM	–	–	16µM	–	–
O=C(NCc1cccnc1)/C(=C/c1ccc(Cl)cc1)NC(=O)c1ccccc1	23µM	–	–	–	–	–
COc1cc(C(C)=O)ccc1COc1ccc(C(=O)OCC(=O)NC(C)(C)C)cc1OC	?	–	–	?	–	–
COc1ccccc1N(CC(=O)N1CCN(Cc2ccccc2)CC1)S(=O)(=O)c1ccccc1	23.1µM	–	–	16.4µM	–	–
CC(C)COc1ccc(C(=O)Nc2ccc(N3CCOCC3)cc2N2CCOCC2)cc1	18.4µM	–	–	16.4µM	–	–
COc1ccc(NC(=O)c2sc3nc4c(cc3c2N)CN(C(C)C)CC4)c(OC)c1	23µM	–	–	?	·	·
N[C@H](C(=O)O)c1nn[nH]n1	–	·	·	–	·	·
CCOC(=O)c1c(-c2ccccc2)csc1NC(=O)C(C)NCCCN1CCOCC1 (centres undefined)	?	–	–	?	?	?

Compound activity from PubChem.
